{
  "source": "PubChem BioAssay (NCATS)",
  "key": {"[1]": {"test": "qHTS Assay for Identifying Gametocytocidal Compounds (AID 743244; active means well fitted curve in the direction sought with a large enough effect; further: potency means the concentration at half of the fitted maximal effect;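 on max response: on the % scale 0 is the no-effect control and ±100 the full control effect; actives lower the fluorescent signal which means gametocytes are killed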)", "conditions": "P. falciparum 3D7 stage III-V gametocytes, alamarBlue, 72 h; max response: stronger effect = lower value", "summary_of_the_method": "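3D7 gametocytes, stages III–V, 20,000/well; cpd 72 h, 37 °C/5% CO2; + alamarBlue 24 h; fluor. Ex 525/Em 598.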"}, "[2]": {"test": "qHTS profiling of the MIPE4 collection as inhibitors of Plasmodium falciparum (3D7) proliferation (AID 743344);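 further: scaled between DMSO vehicle wells and 0.29 µM artemisinin as full inhibition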", "conditions": "P. falciparum 3D7 in erythrocytes, SYBR Green DNA fluorescence, 72 h; at 28.5 µM (top of the series) unless noted", "summary_of_the_method": "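Parasite DNA was quantified by SYBR Green I fluorescence (ex 485, em 535 nm) after overnight lysis in saponin/Triton buffer at room temperature. Cultures at 0.3% parasitemia and 2.5% hematocrit were first exposed to compound for 72 h at 37 C; signals were normalised to artemisinin (0.29 uM) and vehicle wells.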"}},
  "note": "Results filed as inconclusive are left out. The source made the active and inactive calls. Unless noted, how the calls were made is not given here.",
  "data": [
    {"smiles": "CCC(C)(C)c1ccc(CC(C)CN2C[C@@H](C)O[C@@H](C)C2)cc1", "note": "(stereo partly specified)", "values": [
      {"measurement": "max response", "setting": "[1]", "result": "21.2% (inactive)"},
      {"measurement": "parasite growth, % of DMSO control", "setting": "[2]", "result": 17.4, "unit": "%"}
    ]},
    {"smiles": "COC(=O)Nc1nc2ccc(Sc3ccccc3)cc2[nH]1", "values": [
      {"measurement": "max response", "setting": "[1]", "result": "2.65% (inactive)"},
      {"measurement": "parasite growth, % of DMSO control", "setting": "[2]", "result": 75.4, "unit": "%"}
    ]},
    {"smiles": "C1CCC(C(CC2CCCCN2)C2CCCCC2)CC1", "note": "(stereo unspecified)", "values": [
      {"measurement": "Potency", "setting": "[1]", "result": "10 µM (active)"},
      {"measurement": "parasite growth, % of DMSO control", "setting": "[2]", "result": 6.92, "unit": "%"}
    ]},
    {"smiles": "COc1cccc(N(C)C(=S)Oc2ccc3c(c2)CCCC3)n1", "values": [
      {"measurement": "max response", "setting": "[1]", "result": "-0.766% (inactive)"},
      {"measurement": "parasite growth, % of DMSO control", "setting": "[2]", "result": 47.9, "unit": "%"}
    ]},
    {"smiles": "Oc1c(Cl)cc(Cl)c2cccnc12", "values": [
      {"measurement": "Potency", "setting": "[1]", "result": "7.08 µM (active)"},
      {"measurement": "parasite growth, % of DMSO control", "setting": "[2]", "result": 123, "unit": "%"}
    ]},
    {"smiles": "CCCc1cc(C(N)=S)ccn1", "values": [
      {"measurement": "max response", "setting": "[1]", "result": "4.17% (inactive)"},
      {"measurement": "parasite growth, % of DMSO control", "setting": "[2]", "result": 6.05, "unit": "%"}
    ]},
    {"smiles": "CNNCc1ccc(C(=O)NC(C)C)cc1", "values": [
      {"measurement": "max response", "setting": "[1]", "result": "-5.75% (inactive)"},
      {"measurement": "parasite growth, % of DMSO control", "setting": "[2]", "result": 72.9, "unit": "%"}
    ]},
    {"smiles": "CO[C@@H]1[C@@H](OC(N)=O)[C@@H](O)[C@H](Oc2ccc3c(O)c(NC(=O)c4ccc(O)c(CC=C(C)C)c4)c(=O)oc3c2C)OC1(C)C", "values": [
      {"measurement": "max response", "setting": "[1]", "result": "1.46% (inactive)"},
      {"measurement": "parasite growth, % of DMSO control", "setting": "[2]", "result": 61, "unit": "%"}
    ]},
    {"smiles": "COc1cnc(NS(=O)(=O)c2ccc(N)cc2)nc1", "values": [
      {"measurement": "max response", "setting": "[1]", "result": "7.05% (inactive)"},
      {"measurement": "parasite growth, % of DMSO control", "setting": "[2]", "result": 87.5, "unit": "%"}
    ]},
    {"smiles": "CCc1c2c(nc3ccc(OC(=O)N4CCC(N5CCCCC5)CC4)cc13)-c1cc3c(c(=O)n1C2)COC(=O)[C@]3(O)CC", "values": [
      {"measurement": "max response", "setting": "[1]", "result": "2.43% (inactive)"},
      {"measurement": "parasite growth, % of DMSO control", "setting": "[2]", "result": 66.3, "unit": "%"}
    ]},
    {"smiles": "C[C@@H](NCCCc1cccc(C(F)(F)F)c1)c1cccc2ccccc12", "values": [
      {"measurement": "parasite growth, % of DMSO control", "setting": "[2]", "result": 16.2, "unit": "%"}
    ]},
    {"smiles": "CCCc1nc(C)c2c(=O)[nH]c(-c3cc(S(=O)(=O)N4CCN(CC)CC4)ccc3OCC)nn12", "values": [
      {"measurement": "max response", "setting": "[1]", "result": "1.11% (inactive)"},
      {"measurement": "parasite growth, % of DMSO control", "setting": "[2]", "result": 6.01, "unit": "%"}
    ]},
    {"smiles": "NC(=O)c1cccnc1", "values": [
      {"measurement": "max response", "setting": "[1]", "result": "0.464% (inactive)"},
      {"measurement": "parasite growth, % of DMSO control", "setting": "[2]", "result": 98.2, "unit": "%"}
    ]},
    {"smiles": "COc1cc(NCc2ccc3nc(N)nc(N)c3c2C)cc(OC)c1OC", "values": [
      {"measurement": "parasite growth, % of DMSO control", "setting": "[2]", "result": 15.9, "unit": "%"}
    ]}
  ]
}
